These results are taken from PubChem BioAssay (NCATS).

Results filed as inconclusive are left out. Unmarked numbers belong to inactive results. Activity calls are given as the source filed them. Unless noted, calls follow the shape of the dose curve; as a rule, active = well fitted curve in the direction sought with a large enough effect; inconclusive = small, poorly fitted or top-dose-only effect, or another doubt; inactive = no such curve, though single readings can be large; an effect the other way counts as inactive or inconclusive.

The target of experiment [1] is Voltage-gated inwardly rectifying potassium channel KCNH2 (Homo sapiens) (UniProt Q12809). In words: qHTS Assay for Small Molecule Inhibitors of the Human hERG Channel Activity (AID 588834).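 Also: lower thallium flux fluorescence means stronger hERG block; nearly all actives have a fitted effect of over 50% in size.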 Also: potency is read from the fitted curve at half-maximal effect. The procedure, abridged: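 Concentration-response qHTS measuring drop in thallium-sensitive dye signal. U2OS cells carrying BacMam hERG; compound exposure ~10 min, then stimulation buffer and 2 min read at 1 sec intervals.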
Sequence of Voltage-gated inwardly rectifying potassium channel KCNH2 (Homo sapiens) (Q12809 whole entry, looked up): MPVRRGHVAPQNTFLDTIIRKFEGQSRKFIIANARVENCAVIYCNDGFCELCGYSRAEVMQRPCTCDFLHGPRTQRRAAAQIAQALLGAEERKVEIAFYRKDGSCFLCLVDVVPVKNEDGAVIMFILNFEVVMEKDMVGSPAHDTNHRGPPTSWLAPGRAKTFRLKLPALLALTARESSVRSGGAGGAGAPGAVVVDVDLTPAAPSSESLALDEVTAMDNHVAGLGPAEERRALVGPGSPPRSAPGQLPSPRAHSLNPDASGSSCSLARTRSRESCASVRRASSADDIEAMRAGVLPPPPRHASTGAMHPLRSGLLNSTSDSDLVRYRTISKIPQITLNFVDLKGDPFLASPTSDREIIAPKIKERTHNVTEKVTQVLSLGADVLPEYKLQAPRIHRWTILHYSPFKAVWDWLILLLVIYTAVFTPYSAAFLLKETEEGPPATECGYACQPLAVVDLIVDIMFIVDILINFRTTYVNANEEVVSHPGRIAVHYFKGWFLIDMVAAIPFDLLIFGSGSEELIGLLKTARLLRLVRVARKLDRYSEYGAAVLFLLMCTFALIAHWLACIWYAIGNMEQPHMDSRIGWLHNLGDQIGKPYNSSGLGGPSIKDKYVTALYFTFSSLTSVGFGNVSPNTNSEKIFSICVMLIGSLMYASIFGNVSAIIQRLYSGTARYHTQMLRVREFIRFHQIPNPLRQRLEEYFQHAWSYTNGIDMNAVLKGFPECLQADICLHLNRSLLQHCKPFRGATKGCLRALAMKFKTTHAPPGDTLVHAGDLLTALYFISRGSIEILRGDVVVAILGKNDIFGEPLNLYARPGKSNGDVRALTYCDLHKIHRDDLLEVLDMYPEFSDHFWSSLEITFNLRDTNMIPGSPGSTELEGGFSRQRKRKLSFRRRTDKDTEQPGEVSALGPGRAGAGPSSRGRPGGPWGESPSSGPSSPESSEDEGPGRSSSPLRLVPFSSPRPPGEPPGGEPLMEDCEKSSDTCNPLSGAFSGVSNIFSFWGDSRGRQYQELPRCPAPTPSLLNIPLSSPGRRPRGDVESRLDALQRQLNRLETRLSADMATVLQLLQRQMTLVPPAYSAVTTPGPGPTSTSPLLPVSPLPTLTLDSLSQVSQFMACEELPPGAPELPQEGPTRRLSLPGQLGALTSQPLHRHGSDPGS
(In general: Quantitative high-throughput screening tests each substance at several concentrations.)

Experiment [2] deals with Luciferin 4-monooxygenase (Photinus pyralis) (UniProt P08659). Put plainly: Biochemical firefly luciferase enzyme assay for NPC (AID 624030). Also: nearly all actives have a fitted effect of over 70% in size. Also: potency is read from the fitted curve at half-maximal effect. The procedure, abridged:
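Purified P. pyralis luciferase at 10 nM in 50 mM Tris Acetate (final), luminescence read within 5 minutes of enzyme addition to compounds. Activity normalised to PTC124 versus DMSO; concentration-response curves classed by r2, magnitude and activity.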

Experiment [3] can be described thus: S16 Schwann cell viability assay (CellTiter-Glo assay) (AID 624031). Also: nearly all actives have a fitted effect of over 70% in size. Also: potency is read from the fitted curve at half-maximal effect. The procedure, abridged:
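Counter-screen for cytotoxicity: parental S16 rat Schwann cells lacking the PMP22 reporters, treated 24 h with compound, viability from cellular ATP by CellTiter-Glo luminescence, normalized to DMSO (0%) and no-cell wells.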
On the technique in general: ATP-based viability assays read luminescence as a measure of living cells.

A short description of experiment [4]: S16 Schwann cell PMP22 intronic element firefly luciferase assay (AID 624032). Also: nearly all actives have a fitted effect of over 30% in size. Also: potency is read from the fitted curve at half-maximal effect. In a few lines:
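Rat S16 Schwann cells stably carrying firefly luciferase driven by a PMP22 intronic element, in 10% FBS, treated 24 h at 37 C. ONE-Glo luminescence normalized to PTC124 control and DMSO (0%); curves classed by r2, magnitude and activity.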

The nature of experiment [5]: S16 Schwann cell PMP22 intronic element beta-lactamase assay (AID 624044; calls by dose curve;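 also: 0% = DMSO and -100% = potassium clavulanate positive control; nearly all actives have a fitted effect of over 15% in size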). To be noted: S16 rat Schwann cells, PMP22 element beta-lactamase FRET, 24 h; ratio activity, negative = inhibition: at 38.3 µM (top of the series) unless noted. The procedure, abridged:
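Rat S16 Schwann cells with beta-Lac driven by a PMP22 intronic element, compound-treated 24 h at 37 °C. LiveBLAzer FRET B/G read: 460 nm normalized to potassium clavulanate vs DMSO; 535 nm FRET as viability; concentration-effect curves classified.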

Sequence of Luciferin 4-monooxygenase (Photinus pyralis) (P08659 whole entry, looked up): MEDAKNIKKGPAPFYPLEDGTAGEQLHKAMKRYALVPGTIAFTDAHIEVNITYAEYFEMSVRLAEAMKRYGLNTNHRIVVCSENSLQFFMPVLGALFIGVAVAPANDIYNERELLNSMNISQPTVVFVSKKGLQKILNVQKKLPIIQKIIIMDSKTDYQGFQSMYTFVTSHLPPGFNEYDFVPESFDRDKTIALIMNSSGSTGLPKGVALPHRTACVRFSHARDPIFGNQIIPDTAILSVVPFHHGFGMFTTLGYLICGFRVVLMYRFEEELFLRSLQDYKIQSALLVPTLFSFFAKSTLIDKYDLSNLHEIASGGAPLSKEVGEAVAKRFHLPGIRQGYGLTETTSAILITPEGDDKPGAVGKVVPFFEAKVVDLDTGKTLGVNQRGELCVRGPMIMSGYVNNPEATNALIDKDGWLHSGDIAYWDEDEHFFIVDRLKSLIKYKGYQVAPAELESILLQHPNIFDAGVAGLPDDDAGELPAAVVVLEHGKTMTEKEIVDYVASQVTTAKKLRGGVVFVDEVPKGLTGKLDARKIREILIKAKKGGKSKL

Take `CN1C(=O)OC(C)(C)C1=O`: the Potency result in experiment [1], in experiment [2], in experiment [3] and in experiment [4] was “inactive” each time.
As to `C/C(=C\C(=O)OCCCCCCCCC(=O)O)C[C@@H]1OC[C@H](C[C@@H]2O[C@H]2[C@@H](C)[C@H](C)O)[C@@H](O)[C@H]1O`, the Potency result in experiment [1], in experiment [2], in experiment [3] and in experiment [4] was “inactive” in each case.
With `C[C@H](N)C(=O)N[C@@H](C)P(=O)(O)O`, the Potency entry in experiment [1], in experiment [2], in experiment [3] and in experiment [4] was “inactive” each time. In addition, the ratio activity, negative = inhibition in experiment [5] is 4.18%.
As for `CC1C(=O)CC2C3(C)CCC2(C(C)C(=O)O)C(=O)C13` (stereo not given), the Potency entry in experiment [1], in experiment [2], in experiment [3] and in experiment [4] was “inactive” throughout.
For `CN=C1C=CC(=C(c2ccc(N(C)C)cc2)c2ccc(N(C)C)cc2)C=C1`, the Potency in experiment [1] was 4.47 µM (active); in experiment [2], 14.4 µM (active); in experiment [3], 10.2 µM (active); in experiment [4], 14.4 µM (active).
Turning to `O=C(O)c1ccc(OCCn2ccnc2)cc1`, the Potency result in experiment [1], in experiment [2], in experiment [3] and in experiment [4] was “inactive” in each case.
Consider `Cc1cccc(C)c1NC(=O)C1CCCCN1C` (stereo not given), for which the Potency result in experiment [1], in experiment [2], in experiment [3] and in experiment [4] was “inactive” throughout.
Take `CN1CCC(OC(=O)C(Oc2ccc(Cl)cc2)Oc2ccc(Cl)cc2)CC1`: the Potency in experiment [1] was 1 µM (active). Besides, the Potency entry in experiment [2], in experiment [3] and in experiment [4] was “inactive” throughout. The ratio activity, negative = inhibition in experiment [5] was 2.81%.
Consider `O=C(Nc1ccc(O)cc1)c1ccccc1O`, for which the Potency result in experiment [1], in experiment [3] and in experiment [4] was “inactive” each time. Further, the Potency in experiment [2] was 14.4 µM (active).
On to `O=P(O)(O)OC[C@H](O)CO`, for which the Potency entry in experiment [1], in experiment [2], in experiment [3] and in experiment [4] was “inactive” each time. Besides, the ratio activity, negative = inhibition in experiment [5] is 2.95%.
Turning to `O=C1NCCN1c1ncc([N+](=O)[O-])s1`, the Potency result in experiment [1], in experiment [2], in experiment [3] and in experiment [4] was “inactive” each time.
Consider `Nc1ncnc2c1ncn2CCOCP(=O)(O)O`, for which the Potency entry in experiment [1], in experiment [2], in experiment [3] and in experiment [4] was “inactive” in each case.
As to `COC(=O)[C@@H](N)CS`, the Potency entry in experiment [1], in experiment [2], in experiment [3] and in experiment [4] was “inactive” in each case.
With `O=[n+]1ccn([O-])c2ccccc21`, the Potency result in experiment [1], in experiment [2], in experiment [3] and in experiment [4] was “inactive” in each case. Besides, the ratio activity, negative = inhibition in experiment [5] is 6.86%.
Turning to `Cc1ccc(C(C)(C)c2ccc(C)cc2)cc1`, the Potency result in experiment [1], in experiment [2], in experiment [3] and in experiment [4] was “inactive” throughout.
As to `CC(C)Cc1ccc([C@@H](C)C(=O)NS(C)(=O)=O)cc1`, the Potency result in experiment [1], in experiment [2], in experiment [3] and in experiment [4] was “inactive” each time.
Regarding `CCN(CC)CCOc1ccc2nc(N(C)C)sc2c1`, the Potency entry in experiment [1], in experiment [2], in experiment [3] and in experiment [4] was “inactive” each time.
Regarding `CO/N=C(\C(=O)N[C@@H]1C(=O)N2C(C(=O)[O-])=C(C[n+]3cccc4c3CCC4)CS[C@H]12)c1csc(N)n1`, the Potency result in experiment [1], in experiment [2], in experiment [3] and in experiment [4] was “inactive” each time.
For `NC(=O)[C@H]1O[C@@H](O)[C@H](O)[C@@H](O)[C@@H]1O`, the Potency result in experiment [1], in experiment [2], in experiment [3] and in experiment [4] was “inactive” in each case.
On to `NCC[C@H](O)C(=O)N[C@@H]1C[C@H](N)[C@@H](O[C@H]2O[C@H](CN)CC[C@H]2N)[C@H](O)[C@H]1O[C@H]1O[C@H](CO)[C@@H](O)[C@H](N)[C@H]1O`, for which the Potency entry in experiment [1], in experiment [2], in experiment [3] and in experiment [4] was “inactive” in each case.
On to `CNC(=O)OCc1cccc(COC(=O)NC)n1`, for which the Potency entry in experiment [1], in experiment [2], in experiment [3] and in experiment [4] was “inactive” in each case.
In the case of `C=CC(=O)O`, the Potency entry in experiment [1], in experiment [2], in experiment [3] and in experiment [4] was “inactive” each time. Moreover, in experiment [5], the ratio activity, negative = inhibition was -7.38%.
Consider `CC1=C(/C=C/C(C)=C/C=C/C(C)=C/C(=O)Oc2c(C)c(C)c3c(c2C)CC[C@@](C)(CCC[C@H](C)CCC[C@H](C)CCCC(C)C)O3)C(C)(C)CCC1`, for which the Potency result in experiment [1], in experiment [2] and in experiment [3] was “inactive” throughout. In experiment [4], the Potency is 5.73 µM (active). Moreover, in experiment [5], the ratio activity, negative = inhibition is -26.4%.
Regarding `CC1(O)CCC(C(C)(C)O)CC1` (stereo not given), the Potency result in experiment [1], in experiment [2], in experiment [3] and in experiment [4] was “inactive” in each case.
Turning to `CCCCCCCCCCCCOCCCN`, the Potency result in experiment [1], in experiment [2], in experiment [3] and in experiment [4] was “inactive” each time. In experiment [5], the ratio activity, negative = inhibition was 0.509%.
For the compound `CN1c2c(nc(N)[nH]c2=O)NCC1CNc1ccc(C(=O)NC(CCC(=O)O)C(=O)O)cc1` (stereo not given), the Potency entry in experiment [1], in experiment [2], in experiment [3] and in experiment [4] was “inactive” each time.
For `CSCCC(N)C(=O)O` (stereo not given), the Potency entry in experiment [1], in experiment [2], in experiment [3] and in experiment [4] was “inactive” each time.
As to `Cc1cc(C(=O)NCCc2ccc(S(=O)(=O)NC(=O)NN3CCCCCC3)cc2)no1`, the Potency entry in experiment [1], in experiment [2], in experiment [3] and in experiment [4] was “inactive” throughout.
`O=C(O)[C@H]1CN(C/C=C/P(=O)(O)O)CCN1`: the Potency entry in experiment [1], in experiment [2], in experiment [3] and in experiment [4] was “inactive” throughout.
As to `S=C=Nc1ccc(N=C=S)cc1`, the Potency entry in experiment [1], in experiment [2], in experiment [3] and in experiment [4] was “inactive” each time.
Consider `FC(F)(F)COCC(F)(F)F`, for which the Potency result in experiment [1], in experiment [2], in experiment [3] and in experiment [4] was “inactive” each time. Also, the ratio activity, negative = inhibition in experiment [5] is -0.887%.
Consider `OCC1(CO)COC(C(Cl)(Cl)Cl)OC1`, for which the Potency result in experiment [1], in experiment [2], in experiment [3] and in experiment [4] was “inactive” in each case.
Consider `CC(C)NCC(O)COc1ccccc1-n1cccc1` (stereo not given), for which the Potency in experiment [1] is 14.1 µM (active). The Potency entry in experiment [2], in experiment [3] and in experiment [4] was “inactive” each time.
